Source: PubChem BioAssay (NCI)
This is part of a sample that, as a whole, favours compounds with a hit. Of some 83,000 tested, about 20% had one in any assay.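 Treatment: one concentration, 48 hours, 96-well format. Scoring: percent growth, with anything below 10 considered active.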 A number with no mark means an inactive call. Activity calls are given as the source filed them.

System: SK-MEL-2 melanoma
Experiment: NCI-60 one-dose screen, 48 h (100 = growth as untreated, 0 = no growth, -100 = all killed)
Conditions: 10 µM unless noted

| SMILES | growth |
| --- | --- |
| CCCSc1nc(Nc2ccc(S(N)(=O)=O)cc2)c(C#N)c(-c2cc(OC)c(OC)c(OC)c2)n1 | 43% |
| C=C1CCC2C3(C)COC(c4ccccc4)OC3CCC2(C)C1CC(NCc1ccccc1)C1=CCOC1=O (stereo unspecified) | 101% |
| C=C1CC[C@@H]2[C@]3(C)COC(c4ccccc4)O[C@@H]3CC[C@@]2(C)[C@@H]1C/C=C1/C(=O)OCC1OC(C)=O (stereo partly specified) | -61.5% (active) |

System: EKVX NSCLC
Experiment: as above
Conditions: 10 µM unless noted

| SMILES | growth |
| --- | --- |
| O=C(COc1ccc(NC(=O)Nc2ccc(Cl)cc2)cc1)N/N=C/c1ccccc1 | -58.5% (active) |
| COc1cc(/C=C/C(=O)c2ccccc2)ccc1Oc1nc(Nc2ccc(F)cc2)nc(N(C)C)n1 | 38.6% |
| CN(C)CCCNC(=O)c1cc(NC(=O)c2cc(NC(=O)c3ccc(/C=C/c4ccccc4)cc3)cn2C)cn1C | 66.9% |
| COc1ccc(C(=O)/C=C/c2ccc(Oc3nc(Nc4ccc(F)cc4)nc(N(C)C)n3)c(OC)c2)cc1 | 75.6% |
| CN(C)CCOc1ccc(C(=O)C2[C@H](c3ccc(Cl)cc3)[C@@H](c3ccccc3)NC23C(=O)Nc2ccc(Br)cc23)cc1 (stereo partly specified) | 12.3% |
| COc1ccc(-c2ccc(SCC(=O)NCCc3ccc(S(N)(=O)=O)cc3)nn2)cc1 | 93.9% |
| Cc1nc(Nc2ncc(C(=O)Nc3c(C)cccc3Cl)s2)cc(N2CCN(CCCNC(=O)COc3ccc(C4CCC(=O)NC4=O)cc3)CC2)n1 (stereo unspecified) | 58.6% |
| C=C1CCC2C3(C)COC(c4ccc(F)cc4)OC3CCC2(C)C1C/C=C1/C(=O)OCC1O (stereo unspecified) | 5.53% (active) |
| O=c1onc(-c2cc3ccccc3nc2Cl)n1-c1cccc2ccccc12 | 29.5% |
| O=C1NC(=O)/C(=C/c2ccccc2OCc2cc3ccccc3nc2Cl)S1 | 88% |
| O=C(COc1ccc(NC(=O)Nc2ccc(Cl)c(Cl)c2)cc1)N=Nc1c(O)[nH]c2ccc(Br)cc12 | 4.88% (active) |
| COc1cccc(/C=C/c2nc3ccccc3c(=O)n2CC(=O)Nc2ccc(Cl)cc2)c1 | 109% |
| COc1ccc(C(=O)/C=C/c2cccc(Cl)c2)cc1S(N)(=O)=O | -73.5% (active) |
| COc1cc(C2CC(c3cc(OC)c(OC)c(OC)c3)=NN2c2ccccc2)ccc1OCc1ccc(C)cc1 (stereo unspecified) | 94.1% |
| CCOP(=O)(OCCCl)c1nc(-c2ccc(C)cc2)oc1NCc1ccccc1 (stereo unspecified) | 67.2% |
| Cc1ccccc1[C@H]1C(C(=O)c2ccc(Cl)cc2)C2(N[C@@H]1c1ccccc1)C(=O)Nc1ccccc12 (stereo partly specified) | -15.6% (active) |
| Cc1ccccc1[C@H]1C(C(=O)c2ccc(Cl)cc2)C2(N[C@@H]1c1ccccc1)C(=O)Nc1ccc(Br)cc12 (stereo partly specified) | 26.4% |
| Cc1cc(=O)oc2cc(OCCOc3ccc(/C=C/C(=O)Nc4ccccc4N)cc3)ccc12 | 38.8% |
| COc1cccc(/C=C/C(=O)c2ccc(OC)c(S(N)(=O)=O)c2)c1 | 49.4% |

| SMILES | growth |
| --- | --- |
| Cn1cc(NC(=O)c2cc(NC(=O)c3ccc(/C=C/c4ccccc4)cc3)cn2C)cc1C(=O)NCCCN1CCOCC1 | 89.6% |
| CN1CCN(Cc2ccc(C(=O)Nc3cccc(C#Cc4cccc5[nH]nc(N)c45)c3)cc2C(F)(F)F)CC1 | -93.6% (active) |
| CCCn1cc(-c2nc(Nc3ccc(C(=O)NCCCCNc4cccc5c4C(=O)N(C4CCC(=O)NC4=O)C5=O)cc3)nc3[nH]ccc23)cn1 (stereo unspecified) | 54.4% |
| COc1c(F)ccc(C(=O)Nc2ccc3nc(NC(=O)C4CCCN(S(=O)(=O)c5ccc(C(F)(F)F)cc5)C4)sc3c2)c1F (stereo unspecified) | 103% |
| Cn1nc(C(F)(F)F)cc1-c1cc(Cl)c(COc2ccc(Cl)cc2)c(-c2ccc(Cl)c(C(F)(F)F)c2)c1O | -2.8% (active) |
| COc1ccc(C(=O)/C=C/c2ccccc2Br)cc1S(N)(=O)=O | -80.2% (active) |
| COc1ccc2c(c1)c(/C=N/Nc1ccc3ccccc3n1)cn2C | 53.1% |
| COc1c(F)ccc(C(=O)Nc2ccc3nc(NC(=O)C4CCCN(S(=O)(=O)c5ccc(Br)c(F)c5)C4)sc3c2)c1F (stereo unspecified) | 88.5% |
| COc1cc(OC)cc(-c2cc3ccc(N(C)C)cc3c(=O)[nH]2)c1 | 47% |
| Clc1cccc(-c2ccc(OCCCN3CCN(c4ccncc4)CC3)cc2)c1 | 11.6% |
| CC12CC[C@@H]3[C@]4(C)COC(c5cn[nH]c5-c5ccc(Br)cc5)O[C@@H]4CC[C@@]3(C)[C@@H]1CC(C1=CCOC1=O)O2 (stereo partly specified) | 43.2% |
| CC12CC[C@@H]3[C@]4(C)COC(c5cn[nH]c5-c5cccc(Cl)c5)O[C@@H]4CC[C@@]3(C)[C@@H]1CC(C1=CCOC1=O)O2 (stereo partly specified) | 26% |
| CCCSc1nc(Nc2ccc(S(N)(=O)=O)cc2)c(C#N)c(-c2ccc(Cl)cc2)n1 | 50.6% |
| COc1ccc(-c2nc3ccc(C(=O)NN4C(=O)c5ccc([N+](=O)[O-])cc5C4=O)cc3[nH]2)cc1 | 90.7% |
| C=C1CC[C@@H]2[C@]3(C)COC(c4cn[nH]c4-c4ccc(Br)cc4)O[C@@H]3CC[C@@]2(C)[C@@H]1C/C=C1/C(=O)OCC1O (stereo partly specified) | -51% (active) |
| Cc1cnc(C(=O)NNc2nc3cc(F)ccc3n3c(C(=O)N4CC5CC(C4)N5)ccc23)cn1 | 23.1% |
| CCCSc1nc(Nc2ccc(S(N)(=O)=O)cc2)c(C#N)c(-c2cc(OC)c(OC)c(OC)c2)n1 | 36.6% |
| C=C1CCC2C3(C)COC(c4ccccc4)OC3CCC2(C)C1CC(NCc1ccccc1)C1=CCOC1=O (stereo unspecified) | 73.8% |
| C=C1CC[C@@H]2[C@]3(C)COC(c4ccccc4)O[C@@H]3CC[C@@]2(C)[C@@H]1C/C=C1/C(=O)OCC1OC(C)=O (stereo partly specified) | 21.8% |
